In PubChem BioAssay (EPA / NIEHS):
Some structures have more than one record in an assay (separate samples or runs), and their calls can disagree. Active and inactive are the calls of the source. How the source made its calls: active means hit-call score of the fitted dose curve at least 0.9, where 1 is the maximum; inactive means score below 0.9.

Assays:
[1] = ATG_GLI_CIS: Attagene CIS-FACTORIAL HepG2 Assay for human Zinc Finger Protein GLI1 (AID 2282945); conditions: HepG2, Attagene cis-factorial reporter mRNA, GLI element; actives raise or lower the signal
Procedure, shortened: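 Bidirectional curve fits relative to DMSO, using reporter mRNA levels from RT-PCR plus capillary electrophoresis. Cells were HepG2 transiently carrying cis-regulated reporter constructs, harvested 24 h after dosing.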

[2] = ATG_ISRE_CIS: Attagene CIS-FACTORIAL HepG2 Assay for human Interferon Regulatory Factor 1 (IRF1) binding to an Interferon-Stimulated Response Element (ISRE) (AID 2282948); conditions: HepG2 ISRE cis-reporter (Attagene), mRNA transcription readout; actives raise or lower the signal
Procedure, shortened: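 Read-out: fluorescent RT-PCR products resolved by capillary electrophoresis, reporting endogenous transcription factor activity via ISRE-driven reporter mRNA in transfected HepG2 cells dosed for 24 h; gain or loss fitted relative to DMSO.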

[3] = ATG_M_32_CIS: Attagene CIS-FACTORIAL HepG2 Assay for M32 Transcription Factor (Internal Marker) (AID 2282949); conditions: HepG2 Attagene cis-factorial M32 reporter, mRNA; actives raise or lower the signal;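 further: background control marker of the multiplexed CIS panel rather than a real target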
Procedure, shortened: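 HepG2 human liver cells transiently transfected with cis-promoter-driven multiple reporter transcription units, dosed 24 h. Reporter mRNA quantified by RT-PCR, FAM-labelled primer extension, HpaI digest and capillary electrophoresis; bidirectional fit versus DMSO baseline.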

[4] = target: Hypoxia-inducible factor 1-alpha (Homo sapiens) (UniProt Q16665); experiment: ATG_HIF1a_CIS: Attagene CIS-FACTORIAL HepG2 Assay for human Hypoxia Inducible Factor 1 (HIF1A) (AID 2282951); conditions: HepG2 Attagene cis-factorial HIF1a reporter transcription; actives raise or lower the signal
Procedure, shortened: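 Measures endogenous transcription-factor activity through cis-regulated reporter mRNA in HepG2. Cells dosed 24 h; transcripts quantified by RT-PCR with 6-FAM-labelled products separated by capillary electrophoresis; DMSO serves as negative control.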

[5] = target: Hepatocyte nuclear factor 6 (Homo sapiens) (UniProt Q9UBC0); experiment: ATG_HNF6_CIS: Attagene CIS-FACTORIAL HepG2 Assay for human Hepatocyte Nuclear Factor 6 (HNF6) (AID 2282952); conditions: HepG2 Attagene cis-factorial HNF6 reporter transcription; actives raise or lower the signal
Procedure, shortened: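 Twenty-four-hour chemical treatment of reporter-transfected HepG2 cells precedes RNA isolation, DNase-treated reverse transcription and PCR of reporter sequences. Labelled fragments are sized by capillary electrophoresis and fitted bidirectionally versus DMSO.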

[6] = target: Heat shock factor protein 1 (Homo sapiens) (UniProt Q00613); experiment: ATG_HSE_CIS: Attagene CIS-FACTORIAL HepG2 Assay for human Heat Shock Transcription Factor 1 (HSE) (AID 2282953); conditions: HepG2 HSE cis-reporter, Attagene RNA transcription; actives raise or lower the signal
Procedure, shortened: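 Using HepG2 with transfected cis-driven reporter constructs, compound effects on endogenous factor activity are scored as reporter mRNA change at 24 h. Detection: RT-PCR, HpaI digestion, capillary electrophoresis; bidirectional fitting to DMSO.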

[7] = ATG_MRE_CIS: Attagene CIS-FACTORIAL HepG2 Assay for human Metal Responsive Element (MRE) (AID 2282954); conditions: HepG2 MRE cis-reporter transcription, Attagene multiplex; actives raise or lower the signal
Procedure, shortened: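 Endogenous MRE-dependent transcription read as reporter mRNA in transiently transfected human HepG2 cells at 24 h. RNA reverse-transcribed, PCR-amplified, labelled and resolved by capillary electrophoresis; gain or loss relative to DMSO.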

[8] = ATG_PBREM_CIS: Attagene CIS-FACTORIAL HepG2 Assay for human Phenobarbital-responsive Enhancer Module (PBREM) (AID 2282955); conditions: HepG2 PBREM cis-reporter, Attagene multiplexed transcription; actives raise or lower the signal
Procedure, shortened: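 Fluorescence of labelled reporter cDNA fragments, resolved by capillary electrophoresis, gives mRNA induction in transfected HepG2 cells treated for 24 h; DMSO serves as negative control and baseline.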

[9] = target: Paired box protein Pax-6 (Homo sapiens) (UniProt P26367); experiment: ATG_Pax6_CIS: Attagene CIS-FACTORIAL HepG2 Assay for human Paired Box 6 (PAX6) (AID 2282956); conditions: HepG2 CIS-FACTORIAL PAX6 reporter transcription, RNA readout; actives raise or lower the signal
Procedure, shortened: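 Readout: reporter transcript fluorescence after RT-PCR and capillary electrophoresis. Cells: HepG2, transiently transfected with cis-regulated MRTUs. Exposure 24 h. Gain or loss of signal fitted bidirectionally relative to DMSO.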

[10] = ATG_PXRE_CIS: Attagene CIS-FACTORIAL HepG2 Assay for human Pregnane X Receptor Element (PXRE) (AID 2282957); conditions: HepG2 Attagene CIS-FACTORIAL PXRE reporter, mRNA; actives raise or lower the signal
Procedure, shortened: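 Bidirectional activity, baselined to DMSO, derived from reporter mRNA fluorescence (RT-PCR plus capillary electrophoresis) in HepG2 cells bearing cis-promoter reporter units, 24 h exposure.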

[11] = ATG_PPRE_CIS: Attagene CIS-FACTORIAL HepG2 Assay for human Peroxisome Proliferator-activated Response Element (PPRE) (AID 2282958); conditions: HepG2 PPRE cis-element reporter, Attagene transcription factor profiling; actives raise or lower the signal
Procedure, shortened: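 Cells are first transfected transiently with the multiplexed reporter library, then dosed for 24 h. Total RNA is reverse-transcribed, amplified, fluorescently end-labeled and HpaI-cut before capillary electrophoresis; activity is fitted bidirectionally against DMSO controls.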

[12] = ATG_Sox_CIS: Attagene CIS-FACTORIAL HepG2 Assay for human SRY-box transcription factor (SOX) (AID 2282960); conditions: HepG2 Attagene cis-factorial SOX reporter, mRNA; actives raise or lower the signal
Procedure, shortened: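 Transient MRTU transfection of HepG2; 24 h compound incubation; TriZol RNA, oligo(dT) RT, PCR, 6-FAM primer extension, HpaI cut, CE. Bidirectional fit, DMSO = baseline.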

[13] = target: Transcription factor Sp1 (Homo sapiens) (UniProt P08047); experiment: ATG_Sp1_CIS: Attagene CIS-FACTORIAL HepG2 Assay for human Specificity Protein 1 (Sp1) (AID 2282961); conditions: HepG2 Sp1 cis-reporter transcription, actives raise or lower the signal
Procedure, shortened: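 Endogenous Sp1 activity was gauged in human liver HepG2 cells bearing transfected reporter units under a cis-regulating promoter. After 24 h dosing, reporter mRNA was quantified by RT-PCR with capillary electrophoresis, and activity fitted bidirectionally versus DMSO.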

[14] = ATG_SREBP_CIS: Attagene CIS-FACTORIAL HepG2 Assay for human Sterol Regulatory Element Binding (SREBP) (AID 2282962); conditions: HepG2 Attagene cis-factorial SREBP reporter, mRNA; actives raise or lower the signal
Procedure, shortened: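 Readout: fluorescent reporter-transcript peaks resolved by capillary electrophoresis after RT-PCR. Cells were human HepG2 carrying transfected cis-promoter reporter constructs, dosed for 24 h. Gain or loss of signal was fitted against DMSO controls.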

[15] = target: Signal transducer and activator of transcription 3 (Homo sapiens) (UniProt P40763); experiment: ATG_STAT3_CIS: Attagene CIS-FACTORIAL HepG2 Assay for human Signal Transducer and Activator of Transcription 3 (STAT3) (AID 2282963); conditions: HepG2, Attagene cis-factorial STAT3 reporter transcription; actives raise or lower the signal
Procedure, shortened: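 Readout is reporter transcript quantified by RT-PCR and capillary electrophoresis, with 6-FAM primer extension and HpaI digestion. Total RNA is taken 24 h after dosing transiently transfected HepG2 carrying cis-regulated reporter units. Bidirectional fit against DMSO.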

[16] = ATG_TA_CIS: Attagene CIS-FACTORIAL HepG2 Assay for human TA Basal Promoter (AID 2282964); conditions: HepG2 Attagene CIS-factorial TA basal promoter reporter; actives raise or lower the signal
Procedure, shortened: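 Transient MRTU transfection of HepG2 preceded 24 h compound exposure. Reporter mRNA levels were then read by RT-PCR with capillary electrophoresis, and this background-control endpoint was fitted bidirectionally to DMSO.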

[17] = target: Bile acid receptor (Homo sapiens) (UniProt Q96RI1); experiment: ATG_IR1_CIS: Attagene CIS-FACTORIAL HepG2 Assay for human Nuclear Receptor Subfamily 1 Group H Member 4 (NR1H4), IR1 submotif (AID 2282946); conditions: IR1 reporter transcription, actives raise or lower the signal
Procedure, shortened: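 HepG2 cells transiently transfected with multiplexed cis-element reporter units read endogenous transcription factor activity. After 24 h compound exposure, reporter mRNA was quantified by RT-PCR, fluorescent labelling, HpaI digestion and capillary electrophoresis; bidirectional fitting versus DMSO baseline.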

[18] = ATG_GRE_CIS: Attagene CIS-FACTORIAL HepG2 Assay for human Glucocorticoid Response Elements (GRE) (AID 2282947); conditions: HepG2 GRE cis-reporter, Attagene multiplex mRNA; actives raise or lower the signal
Procedure, shortened: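 Reporter transcripts read by RT-PCR with capillary electrophoresis fluorescence after a 24 h chemical exposure of HepG2 cells transiently transfected with multiple cis-element reporter units. Gain or loss fitted against DMSO.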

[19] = ATG_RORE_CIS: Attagene CIS-FACTORIAL HepG2 Assay for human RAR-related Orphan Receptor Element (RORE) (AID 2282959); conditions: HepG2 Attagene cis-factorial RORE reporter, mRNA; actives raise or lower the signal
Procedure, shortened: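 Cells were HepG2 carrying transfected cis-regulated reporter constructs, dosed for 24 hours. Total RNA was reverse-transcribed and reporter cDNA amplified, fluorescently labeled and sized by capillary electrophoresis. Activity was fitted bidirectionally relative to DMSO.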

[20] = ATG_M_06_CIS: Attagene CIS-FACTORIAL HepG2 Assay for M06 Transcription Factor (Internal Marker) (AID 2282950); conditions: HepG2 Attagene CIS-FACTORIAL M06 internal marker reporter; actives raise or lower the signal
Procedure, shortened: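 One of many multiplexed endpoints: HepG2 reporter mRNA after 24 h dosing, detected by RT-PCR and capillary electrophoresis fluorescence; gain or loss of signal analysed against DMSO.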

Measured: AC50

Transcription factor Sp1 (Homo sapiens), sequence (P08047 whole entry, looked up): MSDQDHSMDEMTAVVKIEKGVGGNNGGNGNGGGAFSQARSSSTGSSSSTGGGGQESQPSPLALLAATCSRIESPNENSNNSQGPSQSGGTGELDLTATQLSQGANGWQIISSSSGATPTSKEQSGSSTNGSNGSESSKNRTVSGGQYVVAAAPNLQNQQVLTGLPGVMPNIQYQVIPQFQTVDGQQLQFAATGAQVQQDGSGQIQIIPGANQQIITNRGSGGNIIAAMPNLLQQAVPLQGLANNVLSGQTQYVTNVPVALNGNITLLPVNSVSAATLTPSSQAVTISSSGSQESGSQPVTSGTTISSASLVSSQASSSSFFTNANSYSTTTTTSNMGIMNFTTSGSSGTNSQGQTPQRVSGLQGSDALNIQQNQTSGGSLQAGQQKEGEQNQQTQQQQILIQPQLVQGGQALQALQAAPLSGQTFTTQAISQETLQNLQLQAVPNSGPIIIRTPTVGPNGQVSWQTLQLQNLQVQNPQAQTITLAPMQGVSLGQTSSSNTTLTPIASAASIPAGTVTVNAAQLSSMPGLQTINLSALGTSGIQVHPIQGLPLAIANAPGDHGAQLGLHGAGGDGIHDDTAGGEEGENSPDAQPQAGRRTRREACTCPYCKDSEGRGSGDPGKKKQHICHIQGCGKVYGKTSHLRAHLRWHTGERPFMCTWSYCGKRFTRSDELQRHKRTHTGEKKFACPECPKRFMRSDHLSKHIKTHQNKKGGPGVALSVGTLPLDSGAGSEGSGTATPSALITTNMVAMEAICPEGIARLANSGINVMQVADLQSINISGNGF
Signal transducer and activator of transcription 3 (Homo sapiens), sequence (P40763 whole entry, looked up): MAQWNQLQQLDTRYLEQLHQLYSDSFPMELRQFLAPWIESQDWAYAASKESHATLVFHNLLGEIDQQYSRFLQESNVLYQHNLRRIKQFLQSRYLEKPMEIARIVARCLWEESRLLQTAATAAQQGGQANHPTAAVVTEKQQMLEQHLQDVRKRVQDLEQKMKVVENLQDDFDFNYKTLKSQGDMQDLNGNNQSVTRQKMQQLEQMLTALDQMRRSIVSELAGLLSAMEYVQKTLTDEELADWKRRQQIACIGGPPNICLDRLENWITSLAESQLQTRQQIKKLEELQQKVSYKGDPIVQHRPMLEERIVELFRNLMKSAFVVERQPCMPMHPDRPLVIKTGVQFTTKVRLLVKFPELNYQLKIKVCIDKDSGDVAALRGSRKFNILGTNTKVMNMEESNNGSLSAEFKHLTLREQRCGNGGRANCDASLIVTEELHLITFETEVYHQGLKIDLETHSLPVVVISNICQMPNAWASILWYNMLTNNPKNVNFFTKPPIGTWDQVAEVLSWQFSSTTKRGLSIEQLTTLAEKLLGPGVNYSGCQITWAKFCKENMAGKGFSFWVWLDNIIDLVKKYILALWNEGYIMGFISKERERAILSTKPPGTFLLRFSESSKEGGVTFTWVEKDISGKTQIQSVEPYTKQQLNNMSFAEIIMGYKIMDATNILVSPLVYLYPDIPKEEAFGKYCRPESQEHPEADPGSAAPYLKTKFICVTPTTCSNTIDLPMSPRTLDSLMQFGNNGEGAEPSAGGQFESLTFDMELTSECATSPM
Heat shock factor protein 1 (Homo sapiens), sequence (Q00613 whole entry, looked up): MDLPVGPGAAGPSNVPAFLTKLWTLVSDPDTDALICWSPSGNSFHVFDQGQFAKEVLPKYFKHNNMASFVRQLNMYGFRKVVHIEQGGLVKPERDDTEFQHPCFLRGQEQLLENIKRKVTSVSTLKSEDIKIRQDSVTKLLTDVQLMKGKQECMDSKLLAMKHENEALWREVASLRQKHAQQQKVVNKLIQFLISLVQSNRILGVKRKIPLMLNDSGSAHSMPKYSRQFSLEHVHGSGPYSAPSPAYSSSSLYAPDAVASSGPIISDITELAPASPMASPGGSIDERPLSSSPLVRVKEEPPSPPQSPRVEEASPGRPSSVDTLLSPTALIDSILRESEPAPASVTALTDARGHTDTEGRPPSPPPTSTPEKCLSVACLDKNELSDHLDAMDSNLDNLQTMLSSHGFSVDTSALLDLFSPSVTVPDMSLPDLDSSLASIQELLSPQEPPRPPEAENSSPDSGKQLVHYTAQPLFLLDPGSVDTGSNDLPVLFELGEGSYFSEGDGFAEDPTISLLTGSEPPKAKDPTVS
Hepatocyte nuclear factor 6 (Homo sapiens), sequence (Q9UBC0 whole entry, looked up, the tested form may be a part): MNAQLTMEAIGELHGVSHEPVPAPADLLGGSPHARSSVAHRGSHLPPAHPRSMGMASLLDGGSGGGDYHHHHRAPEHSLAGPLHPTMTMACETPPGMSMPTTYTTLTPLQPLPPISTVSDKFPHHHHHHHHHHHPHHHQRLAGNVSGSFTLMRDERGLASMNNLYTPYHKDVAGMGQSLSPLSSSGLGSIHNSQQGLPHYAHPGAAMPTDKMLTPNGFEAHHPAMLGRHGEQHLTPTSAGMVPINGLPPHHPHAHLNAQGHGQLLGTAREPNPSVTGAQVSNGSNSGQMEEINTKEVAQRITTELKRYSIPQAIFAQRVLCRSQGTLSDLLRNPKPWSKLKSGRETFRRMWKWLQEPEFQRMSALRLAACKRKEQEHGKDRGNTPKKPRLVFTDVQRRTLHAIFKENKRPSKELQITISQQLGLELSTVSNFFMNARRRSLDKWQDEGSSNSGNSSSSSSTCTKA
Hypoxia-inducible factor 1-alpha (Homo sapiens), sequence (Q16665 whole entry, looked up): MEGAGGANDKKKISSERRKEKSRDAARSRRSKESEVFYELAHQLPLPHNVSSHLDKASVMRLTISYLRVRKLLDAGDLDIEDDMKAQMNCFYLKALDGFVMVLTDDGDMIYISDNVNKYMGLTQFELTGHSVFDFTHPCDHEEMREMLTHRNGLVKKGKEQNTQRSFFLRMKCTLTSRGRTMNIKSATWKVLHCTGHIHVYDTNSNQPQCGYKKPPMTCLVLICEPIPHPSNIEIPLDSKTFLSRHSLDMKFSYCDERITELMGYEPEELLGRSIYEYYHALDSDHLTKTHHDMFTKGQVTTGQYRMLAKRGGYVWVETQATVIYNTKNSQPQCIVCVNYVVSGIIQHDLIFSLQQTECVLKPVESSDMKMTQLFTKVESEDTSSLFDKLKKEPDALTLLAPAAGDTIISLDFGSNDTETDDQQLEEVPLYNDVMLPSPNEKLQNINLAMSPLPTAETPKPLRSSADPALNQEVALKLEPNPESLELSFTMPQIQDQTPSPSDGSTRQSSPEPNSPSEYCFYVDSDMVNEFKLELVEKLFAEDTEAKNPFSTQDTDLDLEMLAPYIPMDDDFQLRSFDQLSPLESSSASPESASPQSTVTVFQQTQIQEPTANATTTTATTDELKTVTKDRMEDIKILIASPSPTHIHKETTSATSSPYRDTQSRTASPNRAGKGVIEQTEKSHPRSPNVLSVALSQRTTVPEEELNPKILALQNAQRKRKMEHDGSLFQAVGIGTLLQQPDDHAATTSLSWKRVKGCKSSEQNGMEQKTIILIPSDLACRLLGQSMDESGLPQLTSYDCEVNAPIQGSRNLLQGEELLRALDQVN
Bile acid receptor (Homo sapiens), sequence (Q96RI1 whole entry, looked up): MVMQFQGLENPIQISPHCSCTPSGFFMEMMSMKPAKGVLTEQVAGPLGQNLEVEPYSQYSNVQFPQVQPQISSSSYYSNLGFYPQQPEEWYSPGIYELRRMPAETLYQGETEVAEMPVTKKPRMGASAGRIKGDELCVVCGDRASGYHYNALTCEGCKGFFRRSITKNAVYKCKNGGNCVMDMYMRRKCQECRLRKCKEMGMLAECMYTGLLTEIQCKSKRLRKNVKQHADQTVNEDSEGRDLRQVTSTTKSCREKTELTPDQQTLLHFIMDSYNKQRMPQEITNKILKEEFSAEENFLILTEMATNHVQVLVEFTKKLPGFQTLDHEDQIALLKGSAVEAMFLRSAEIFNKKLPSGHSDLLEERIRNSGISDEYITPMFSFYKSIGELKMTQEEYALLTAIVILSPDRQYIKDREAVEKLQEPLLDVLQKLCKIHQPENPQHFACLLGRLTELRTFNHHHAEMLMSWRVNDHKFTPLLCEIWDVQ
Paired box protein Pax-6 (Homo sapiens), sequence (P26367 whole entry, looked up): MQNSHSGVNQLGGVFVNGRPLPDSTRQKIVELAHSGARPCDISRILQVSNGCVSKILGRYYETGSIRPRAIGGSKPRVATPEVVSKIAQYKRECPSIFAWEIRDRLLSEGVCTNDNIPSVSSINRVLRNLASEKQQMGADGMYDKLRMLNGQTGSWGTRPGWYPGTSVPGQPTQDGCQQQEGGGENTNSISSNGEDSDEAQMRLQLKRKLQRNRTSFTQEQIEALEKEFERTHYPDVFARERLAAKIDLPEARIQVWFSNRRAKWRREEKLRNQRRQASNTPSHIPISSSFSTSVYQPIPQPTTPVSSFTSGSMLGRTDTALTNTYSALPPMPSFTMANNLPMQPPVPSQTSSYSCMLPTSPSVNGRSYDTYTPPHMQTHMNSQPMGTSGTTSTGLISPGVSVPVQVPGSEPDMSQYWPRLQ

CCC(C)(C)C1CCC(O)CC1 (stereo not given)
inactive: [1] | [2] | [3] | [4] | [5] | [6] | [7] | [8] | [9] | [11] | [12] | [13] | [14] | [15] | [16]
active: [10] 21.9 µM [middle of 4 runs]

COC(=O)CCCCC(=O)OC
inactive: [1] | [17] | [18] | [2] | [3] | [4] | [5] | [6] | [7] | [10] | [11] | [19] | [12] | [13] | [14] | [15] | [16]

CCOC(=O)CC(O)(CC(=O)OCC)C(=O)OCC
active: [10] 50.4 µM
inactive: [1] | [18] | [2] | [3] | [20] | [4] | [5] | [6] | [7] | [8] | [9] | [10] | [19] | [12] | [13] | [14] | [15] | [16]

Cc1cc(CCN2CCN(c3nsc4ccccc34)CC2)cc2c1NC(=O)CC2(C)C
active: [2] 8.79 µM | [7] 13.3 µM | [8] 6.35 µM | [10] 1.16 µM | [19] 6.32 µM | [13] 14.7 µM
inactive: [1] | [17] | [18] | [3] | [4] | [5] | [6] | [9] | [12] | [14] | [15] | [16]

CCCCCCCC(=O)O
inactive: [1] | [18] | [2] | [3] | [20] | [4] | [5] | [6] | [7] | [8] | [9] | [10] | [19] | [12] | [13] | [14] | [15] | [16]

O=C(O)c1ccccc1C(c1ccc(O)cc1)c1ccc(O)cc1
inactive: [1] | [18] | [2] | [3] | [4] | [5] | [6] | [7] | [8] | [9] | [11] | [19] | [12] | [13] | [14] | [15] | [16]
active: [10] 44.9 µM [middle of 4 runs]

CCc1nn(C2CCCCC2)c2cc(C3(C#N)CCC(C(=O)O)CC3)ccc12 (stereo not given)
inactive: [1] | [17] | [18] | [3] | [5] | [6] | [8] | [10] | [12] | [13] | [15]
active: [2] 67.2 µM | [4] 100 µM | [7] 100 µM | [9] 100 µM | [11] 0.438 µM | [19] 32.4 µM | [14] 65.5 µM | [16] 69.9 µM
